# Experimental data taken from PubChem BioAssay (NCI).
# The panel holds about 79,000 compounds, 15% with a hit somewhere; the sample as a whole holds those more often. A number with no mark means an inactive call. Calls of active or inactive are those of the source. Cut-off read from the data, not from the text of the source: active = growth inhibition above about 70%; inactive = the rest.
# How the values were obtained:
# [1] = NCI Yeast Anticancer Drug Screen. Data for the rad52 strain (AID 147);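 note: 0% = growth of vehicle-treated control cultures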; conditions: S. cerevisiae rad52 mutant growth inhibition, hits give high values
# Summary of the method: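 Growth of repair-deficient yeast cells was compared between compound-treated and vehicle-treated cultures to give percent inhibition.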
# [2] = NCI Yeast Anticancer Drug Screen. Data for the wt1 strain (AID 149);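 note: 0% = growth of vehicle-treated wt1 cultures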; conditions: S. cerevisiae wt1 strain (SPY 50644) growth inhibition, hits give high values
# Summary of the method: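 Measured: growth of wt1 yeast under compound versus vehicle treatment, reported as inhibition.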
# [3] = NCI Yeast Anticancer Drug Screen. Data for the rad50EPP+ strain (AID 151);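 note: 0% = growth of vehicle-treated control cultures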; conditions: S. cerevisiae rad50 mutant strain, hits give high values
# Summary of the method: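 Measured: growth inhibition of rad50EPP+ yeast. Reference: vehicle-treated controls. Screen uses strains with defined genetic alterations in DNA damage repair or cell cycle control.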
# [4] = NCI Yeast Anticancer Drug Screen. Data for the mgt1 strain (AID 153); conditions: S. cerevisiae mgt1 mutant growth inhibition, hits give high values
# Summary of the method: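 Compounds were applied to mgt1 mutant yeast, and growth was then compared against vehicle-treated control cultures to give percent inhibition.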
# [5] = NCI Yeast Anticancer Drug Screen. Data for the rad50 strain (AID 155);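 note: 0% = growth of vehicle-only cultures of the same strain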; conditions: S. cerevisiae rad50 strain growth inhibition, hits give high values
# Summary of the method: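 Growth of the mutant yeast was measured after compound exposure and referenced to vehicle-treated cultures.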
# [6] = NCI Yeast Anticancer Drug Screen. Data for the mec2-1 strain (AID 157); conditions: S. cerevisiae mec2-1 strain, hits give high values
# Summary of the method: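 Compounds were applied to mec2-1 yeast cells. Their growth was then compared with that of vehicle-treated cultures to give growth inhibition.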
# [7] = NCI Yeast Anticancer Drug Screen. Data for the rad14 strain (AID 159);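 note: 0% = growth of vehicle-treated control cultures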; conditions: S. cerevisiae rad14 strain growth inhibition, hits give high values
# Summary of the method: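 Here, inhibition of yeast growth was measured after compound exposure, using a strain with a genetic defect in DNA damage repair and vehicle-treated cultures as the reference.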
# [8] = NCI Yeast Anticancer Drug Screen. Data for the sgs1 mgt1 strain (AID 161);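 note: 0% = growth of cultures given vehicle only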; conditions: S. cerevisiae sgs1 mgt1 strain, hits give high values
# Summary of the method: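 Compounds are added to genetically altered yeast, and growth is compared with cultures given vehicle alone to give percent inhibition.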
# [9] = NCI Yeast Anticancer Drug Screen. Data for the CLN2oe strain (AID 163);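 note: 0% = growth of vehicle-only control cultures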; conditions: S. cerevisiae CLN2oe strain, hits give high values
# Summary of the method: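 Cells of an engineered yeast line with disturbed cell-cycle regulation are treated with compound. Inhibition of growth is then calculated relative to the vehicle-treated reference.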
# [10] = NCI Yeast Anticancer Drug Screen. Data for the cln2 rad14 strain (AID 165);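 note: 0% = growth equal to vehicle treated cultures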; conditions: S. cerevisiae cln2 rad14 strain, hits give high values
# Summary of the method: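 Strain: cln2 rad14 yeast, altered in cell cycle control and DNA damage repair. Read-out: growth inhibition vs vehicle.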
# [11] = NCI Yeast Anticancer Drug Screen. Data for the bub3 strain (AID 167); conditions: S. cerevisiae bub3 mutant strain, hits give high values
# Summary of the method: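 Whole-cell yeast assay. The mutant strain was incubated with compounds, and growth inhibition was determined by comparison with vehicle-treated cells.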
# [12] = NCI Yeast Anticancer Drug Screen. Data for the wt2 strain (AID 169);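 note: 0% = growth of vehicle-treated yeast cultures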; conditions: S. cerevisiae wt2 strain growth inhibition, hits give high values
# Summary of the method: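 Growth of compound-treated yeast is measured and expressed as inhibition relative to vehicle-only controls.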
# [13] = NCI Yeast Anticancer Drug Screen. Data for the mlh1 rad18 strain (AID 175); conditions: S. cerevisiae mlh1 rad18 strain growth inhibition, hits give high values
# Summary of the method: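 A repair-deficient yeast strain is exposed to test compound, and growth is scored relative to vehicle-treated controls.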
# [14] = NCI Yeast Anticancer Drug Screen. Data for the rad18 strain (AID 177); conditions: S. cerevisiae rad18 mutant growth inhibition, hits give high values
# Summary of the method: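 DNA-repair-defective yeast; compound treatment; growth inhibition scored against vehicle.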
# [15] = NCI Yeast Anticancer Drug Screen. Data for the mlh1 strain (AID 171);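 note: 0% = growth of vehicle-treated control cultures of the same strain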; conditions: S. cerevisiae mlh1 strain growth inhibition, hits give high values
# Summary of the method: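 Test agents were incubated with yeast bearing a defined DNA damage repair or cell cycle control alteration; values are growth inhibition normalised to vehicle-treated cultures.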
# [16] = NCI Yeast Anticancer Drug Screen. Data for the sgs1 strain (AID 173);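 note: 0% = growth of vehicle-only control cultures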; conditions: S. cerevisiae sgs1 mutant, hits give high values
# Summary of the method: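 Strain with an altered DNA repair or cell cycle pathway exposed to compound. Growth then measured. Value = inhibition versus vehicle control.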
# [17] = at 5.0 µM (retest, dose inferred, filed as 0.5)
# [18] = at 50.0 µM (retest, dose inferred, filed as 5.0)
smiles,measurement,setting,value
C=C(C)[C@@H]1CCc2c(O)c(O)c(=O)cc(C)c2C1,growth inhibition,[1]; at 1.2 µM,0%
same,growth inhibition,[1]; at 3.7 µM,21%
same,growth inhibition,[1]; at 11.0 µM,38%
same,growth inhibition,[1]; at 33.0 µM,77% (active)
same,growth inhibition,[1]; at 100.0 µM,98% (active)
same,growth inhibition,[2]; at 1.2 µM,7%
same,growth inhibition,[2]; at 3.7 µM,25%
same,growth inhibition,[2]; at 11.0 µM,37%
same,growth inhibition,[2]; at 33.0 µM,58%
same,growth inhibition,[2]; at 100.0 µM,99% (active)
same,growth inhibition,[3]; at 1.2 µM,-3%
same,growth inhibition,[3]; at 3.7 µM,8%
same,growth inhibition,[3]; at 11.0 µM,39%
same,growth inhibition,[3]; at 33.0 µM,68%
same,growth inhibition,[3]; at 100.0 µM,98% (active)
same,growth inhibition,[4]; at 1.2 µM,10%
same,growth inhibition,[4]; at 3.7 µM,26%
same,growth inhibition,[4]; at 11.0 µM,41%
same,growth inhibition,[4]; at 33.0 µM,90% (active)
same,growth inhibition,[4]; at 100.0 µM,98% (active)
same,growth inhibition,[5]; at 1.2 µM,-10%
same,growth inhibition,[5]; at 3.7 µM,11%
same,growth inhibition,[5]; [17],41%
same,growth inhibition,[5]; at 11.0 µM,37%
same,growth inhibition,[5]; at 33.0 µM,80% (active)
same,growth inhibition,[5]; [18],97% (active)
same,growth inhibition,[5]; at 50.0 µM,91.6% (active)
same,growth inhibition,[5]; at 100.0 µM,98% (active)
same,growth inhibition,[6]; at 1.2 µM,2%
same,growth inhibition,[6]; at 3.7 µM,22%
same,growth inhibition,[6]; [17],41%
same,growth inhibition,[6]; at 11.0 µM,32%
same,growth inhibition,[6]; at 33.0 µM,61%
same,growth inhibition,[6]; [18],99% (active)
same,growth inhibition,[6]; at 50.0 µM,93% (active)
same,growth inhibition,[6]; at 100.0 µM,98% (active)
same,growth inhibition,[7]; at 1.2 µM,-30%
same,growth inhibition,[7]; at 3.7 µM,-14%
same,growth inhibition,[7]; at 11.0 µM,37%
same,growth inhibition,[7]; at 33.0 µM,85% (active)
same,growth inhibition,[7]; at 100.0 µM,99% (active)
same,growth inhibition,[8]; [17],46%
same,growth inhibition,[8]; [18],99% (active)
same,growth inhibition,[8]; at 50.0 µM,92.8% (active)
same,growth inhibition,[9]; at 1.2 µM,2%
same,growth inhibition,[9]; at 3.7 µM,20%
same,growth inhibition,[9]; at 11.0 µM,33%
same,growth inhibition,[9]; at 33.0 µM,90% (active)
same,growth inhibition,[9]; at 100.0 µM,99% (active)
same,growth inhibition,[10]; [17],3%
same,growth inhibition,[10]; [18],93% (active)
same,growth inhibition,[10]; at 50.0 µM,91.3% (active)
same,growth inhibition,[11]; at 1.2 µM,8%
same,growth inhibition,[11]; at 3.7 µM,23%
same,growth inhibition,[11]; [17],52%
same,growth inhibition,[11]; at 11.0 µM,43%
same,growth inhibition,[11]; at 33.0 µM,82% (active)
same,growth inhibition,[11]; [18],96% (active)
same,growth inhibition,[11]; at 50.0 µM,92.2% (active)
same,growth inhibition,[11]; at 100.0 µM,98% (active)
same,growth inhibition,[12]; at 1.2 µM,-69%
same,growth inhibition,[12]; at 3.7 µM,-31%
same,growth inhibition,[12]; at 11.0 µM,-27%
same,growth inhibition,[12]; at 33.0 µM,91% (active)
same,growth inhibition,[12]; at 100.0 µM,97% (active)
same,growth inhibition,[13]; [17],57%
same,growth inhibition,[13]; [18],96% (active)
same,growth inhibition,[13]; at 50.0 µM,92.2% (active)
same,growth inhibition,[14]; at 1.2 µM,1%
same,growth inhibition,[14]; at 3.7 µM,34%
same,growth inhibition,[14]; at 11.0 µM,48%
same,growth inhibition,[14]; at 33.0 µM,76% (active)
same,growth inhibition,[14]; at 100.0 µM,98% (active)
COc1ccc(C(C#N)=C2C=CC(=NO)C=C2)cc1,growth inhibition,[1]; at 1.2 µM,11%
same,growth inhibition,[1]; at 3.7 µM,34%
same,growth inhibition,[1]; at 11.0 µM,89% (active)
same,growth inhibition,[1]; at 33.0 µM,96% (active)
same,growth inhibition,[1]; at 100.0 µM,96% (active)
same,growth inhibition,[2]; at 1.2 µM,-1%
same,growth inhibition,[2]; at 3.7 µM,-2%
same,growth inhibition,[2]; at 11.0 µM,14%
same,growth inhibition,[2]; at 33.0 µM,96% (active)
same,growth inhibition,[2]; at 100.0 µM,97% (active)
same,growth inhibition,[3]; at 1.2 µM,42%
same,growth inhibition,[3]; at 3.7 µM,70% (active)
same,growth inhibition,[3]; at 11.0 µM,90% (active)
same,growth inhibition,[3]; at 33.0 µM,93% (active)
same,growth inhibition,[3]; at 100.0 µM,93% (active)
same,growth inhibition,[4]; at 1.2 µM,0%
same,growth inhibition,[4]; at 3.7 µM,18%
same,growth inhibition,[4]; at 11.0 µM,88% (active)
same,growth inhibition,[4]; at 33.0 µM,97% (active)
same,growth inhibition,[4]; at 100.0 µM,91% (active)
same,growth inhibition,[5]; at 1.2 µM,18%
same,growth inhibition,[5]; at 3.7 µM,38%
same,growth inhibition,[5]; [17],23%
same,growth inhibition,[5]; at 11.0 µM,81% (active)
same,growth inhibition,[5]; at 33.0 µM,96% (active)
same,growth inhibition,[5]; [18],62%
same,growth inhibition,[5]; at 50.0 µM,65.4%
same,growth inhibition,[5]; at 100.0 µM,95% (active)
same,growth inhibition,[6]; at 1.2 µM,1%
same,growth inhibition,[6]; at 3.7 µM,16%
same,growth inhibition,[6]; [17],-2%
same,growth inhibition,[6]; at 11.0 µM,96% (active)
same,growth inhibition,[6]; at 33.0 µM,97% (active)
same,growth inhibition,[6]; [18],25%
same,growth inhibition,[6]; at 50.0 µM,88.2% (active)
same,growth inhibition,[6]; at 100.0 µM,98% (active)
same,growth inhibition,[7]; at 1.2 µM,13%
same,growth inhibition,[7]; at 3.7 µM,19%
same,growth inhibition,[7]; at 11.0 µM,83% (active)
same,growth inhibition,[7]; at 33.0 µM,96% (active)
same,growth inhibition,[7]; at 100.0 µM,82% (active)
same,growth inhibition,[8]; [17],51%
same,growth inhibition,[8]; [18],79% (active)
same,growth inhibition,[8]; at 50.0 µM,87.7% (active)
same,growth inhibition,[9]; at 1.2 µM,7%
same,growth inhibition,[9]; at 3.7 µM,11%
same,growth inhibition,[9]; at 11.0 µM,58%
same,growth inhibition,[9]; at 33.0 µM,55%
same,growth inhibition,[9]; at 100.0 µM,68%
same,growth inhibition,[10]; [17],17%
same,growth inhibition,[10]; [18],41%
same,growth inhibition,[10]; at 50.0 µM,60.3%
same,growth inhibition,[11]; at 1.2 µM,-1%
same,growth inhibition,[11]; at 3.7 µM,7%
same,growth inhibition,[11]; [17],24%
same,growth inhibition,[11]; at 11.0 µM,22%
same,growth inhibition,[11]; at 33.0 µM,42%
same,growth inhibition,[11]; [18],82% (active)
same,growth inhibition,[11]; at 50.0 µM,85.8% (active)
same,growth inhibition,[11]; at 100.0 µM,72% (active)
same,growth inhibition,[12]; at 1.2 µM,-9%
same,growth inhibition,[12]; at 3.7 µM,42%
same,growth inhibition,[12]; at 11.0 µM,84% (active)
same,growth inhibition,[12]; at 33.0 µM,99% (active)
same,growth inhibition,[12]; at 100.0 µM,99% (active)
same,growth inhibition,[15]; at 1.2 µM,8%
same,growth inhibition,[15]; at 3.7 µM,29%
same,growth inhibition,[15]; at 11.0 µM,66%
same,growth inhibition,[15]; at 33.0 µM,97% (active)
same,growth inhibition,[15]; at 100.0 µM,95% (active)
same,growth inhibition,[16]; at 1.2 µM,5%
same,growth inhibition,[16]; at 3.7 µM,32%
same,growth inhibition,[16]; at 11.0 µM,87% (active)
same,growth inhibition,[16]; at 33.0 µM,99% (active)
same,growth inhibition,[16]; at 100.0 µM,98% (active)
same,growth inhibition,[13]; [17],48%
same,growth inhibition,[13]; [18],85% (active)
same,growth inhibition,[13]; at 50.0 µM,91.5% (active)
same,growth inhibition,[14]; at 1.2 µM,11%
same,growth inhibition,[14]; at 3.7 µM,38%
same,growth inhibition,[14]; at 11.0 µM,90% (active)
same,growth inhibition,[14]; at 33.0 µM,97% (active)
same,growth inhibition,[14]; at 100.0 µM,96% (active)
